Source: PubChem BioAssay
Only some compounds are listed: those with a hit (about 2.7% of all), similar ones and a draw of the others.
TMEM16A act: TMEM16A chloride channel activators or potentiators, primary screen, cell-based, HTS; hit rate 0.3% among 340,000; B-score at 10 µM; HEK293 TMEM16A/YFP-H148Q/I152L, iodide quench fluorescence; active compounds read low;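 active means fluorescence-ratio B-score plate-corrected deviation score at least 3 library SD below zero, with starting fluorescence score within 5 deviations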;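 further: channel opened by trigger with iodide after compound preincubation; score built on the fluorescence ratio of max minus min over baseline; more negative score means more quench and so TMEM16A activation or potentiation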
FID counter: compounds displacing fluorescent DNA intercalator, primary screen, artefact control for HCV NS3 helicase inhibitor project, biochemical, FID fluorescence; DNA fluorescent intercalator displacement; hit rate 0.17% among 290,000; AID 1845, 2009; inhibition, % at 7.9 µM; in the data active means inhibition above about 37%;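 further: higher means more ethidium bromide displaced from hairpin DNA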
PP5 primary: PP5 phosphatase inhibitors, primary screen, biochemical, fluorescence. Serine/threonine-protein phosphatase 5 (Homo sapiens), P53041. purified PP5c, OMFP substrate fluorescence. inhibition, % at 6.7 µM. hit rate 0.18% among 320,000. AID 1987, 2009;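 active means inhibition above the campaign's mean inhibition across all tested compounds plus 3 SD, cut at about 9.5% in these data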
Target sequence (P53041 whole entry, looked up): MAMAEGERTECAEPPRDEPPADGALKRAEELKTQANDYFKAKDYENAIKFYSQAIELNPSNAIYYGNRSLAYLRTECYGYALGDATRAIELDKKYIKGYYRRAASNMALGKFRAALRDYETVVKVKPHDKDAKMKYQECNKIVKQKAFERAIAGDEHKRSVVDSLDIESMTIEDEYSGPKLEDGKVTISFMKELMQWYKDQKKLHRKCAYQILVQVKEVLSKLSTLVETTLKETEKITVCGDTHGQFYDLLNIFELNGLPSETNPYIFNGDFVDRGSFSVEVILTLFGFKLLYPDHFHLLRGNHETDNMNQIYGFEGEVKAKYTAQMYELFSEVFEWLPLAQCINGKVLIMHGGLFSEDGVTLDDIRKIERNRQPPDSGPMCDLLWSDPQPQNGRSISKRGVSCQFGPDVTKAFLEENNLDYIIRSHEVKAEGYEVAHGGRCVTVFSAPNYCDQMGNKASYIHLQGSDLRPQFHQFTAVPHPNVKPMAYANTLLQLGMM
PREPL inhibitor: PREPL enzyme inhibitors, primary screen, biochemical, fluorescence polarization. hit rate 0.68% among 320,000. Prolyl endopeptidase-like (Homo sapiens), Q4J6C6. recombinant PREPL, fluorescence polarization activity-based probe. AID 2751, 2010. inhibition, % at 5.96 µM; in the data active means inhibition above about 43%
PP1 counter: PP1-alpha phosphatase inhibitors, primary screen, counter-screen for PP5 inhibitor project, biochemical, fluorescence, OMFP substrate, single point; purified PP1alpha; AID 2235, 2010; hit rate 0.9% among 320,000; inhibition, % at 6.7 µM; Serine/threonine-protein phosphatase PP1-alpha catalytic subunit (Homo sapiens), P62136;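 active means inhibition above the mean inhibition of all tested compounds plus 3 SD, computed separately for each screening campaign, cut at about 15% in these data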
ANO1 block: TMEM16A chloride channel inhibitors, primary screen, cell-based, HTS; Anoctamin-1 (Mus musculus), Q8BHY3; HEK293 TMEM16A/YFP iodide influx fluorescence, ionomycin; normalized B-score (activity score, 25-100; higher = stronger inhibition) at 10 µM; hit rate 1.2% among 310,000; AID 588511, 2011;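 active means ratio plate-corrected score three or more library SD toward inhibition, starting fluorescence score within five deviations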;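 further: score derived from kinetic fluorescence span divided by baseline fluorescence per well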
Large screens that a line does not name were inactive.

CCOc1ccc(Br)cc1CC(=O)O	none
Cc1cccc(C)c1OCC(=O)Nc1ccc(NC(=O)c2ccco2)cc1	none
C=CC1CN2CCC1CC2C(O)c1ccnc2ccc(OC)cc12 (stereo unspecified)	none (no result: FID counter, PP5 primary, PREPL inhibitor, PP1 counter, ANO1 block)
O=C(O)c1ccccc1NC(=O)N1CCOCC1	none
CC(=O)OCC(=O)Nc1ccc([N+](=O)[O-])cc1Cl	none
Cc1ccc(S(=O)(=O)n2nccc2-c2c(-c3ccc(Cl)cc3)noc2C)cc1	TMEM16A act -4.9
O=C(O)CSc1c2c(nc3cc(C(=O)Nc4ccc(F)c(Cl)c4)ccc13)CCCC2	none
CC(C)C[C@@]12C(=O)N(c3cccc(Br)c3)C(=O)N1[C@H](c1ccc(F)cc1)[C@@H]1C(=O)N(C3CCCCC3)C(=O)[C@@H]12	TMEM16A act -7.61 (no result: FID counter)
COC(=O)C1=C(N)c2ccccc2C1(C#N)c1ccccc1 (stereo unspecified)	TMEM16A act -10
Cc1ccccc1NC(=O)CN1CCN(C)CC1	none
N#CNC(=Nc1cccc(F)c1)SCc1ccccc1F	none
COc1cccc(N2CCN(C(=O)CCNS(=O)(=O)c3ccc(F)c(F)c3)CC2)c1	none (no result: FID counter, PP5 primary, PP1 counter, ANO1 block)
CC[C@@]12C(=O)N(c3cccc(Br)c3)C(=O)N1[C@H](c1ccc(F)cc1)[C@@H]1C(=O)N(C3CCCCC3)C(=O)[C@@H]12	none (no result: FID counter)
CN(C)S(=O)(=O)c1cccc(-c2nnc(SCc3ccc4c(c3)OCCO4)o2)c1	TMEM16A act -17.4
Cc1ccc(CNC(=O)CSc2nc3ccccc3c(=O)n2CC2CCCO2)cc1 (stereo unspecified)	none (no result: FID counter, PP5 primary, PP1 counter, ANO1 block)
CCN(C(=O)c1ccc(C(C)(C)C)cc1)c1nnc(Cn2nnc3ccccc32)s1	ANO1 block 100
N#Cc1ccc(-c2nc3cc(Cl)ccc3c(=O)n2O)cc1	none
Cn1c(=O)c2c(nc(Cl)n2CCOc2ccccc2)n(C)c1=O	PP1 counter 16
CCOC(=O)c1c(NC(=O)c2ccco2)sc2c1CCCCC2	none
Cn1cc(C(=O)c2ccc(Cl)cc2Cl)cc1C(=O)N/N=C(\N)COc1ccc(Cl)cc1	PP1 counter 16
Cc1ccc(NC(=O)CN(C)CC(=O)Nc2cccc(F)c2)cc1S(=O)(=O)N1CCCCCC1	ANO1 block 25
O=C(COc1ccccc1)Nc1c(C(=O)N2CCC(N3CCCCC3)CC2)oc2ccccc12	none
CCOC(=O)c1nn(C)c2[nH]c(=O)n(C)c(=O)c12	none (no result: FID counter, PP5 primary, PREPL inhibitor, PP1 counter, ANO1 block)
Cc1ccc(NC(=O)CCn2c(=S)oc3ccccc32)cc1	none
Cc1ccc(CN2C(=O)N/C(=C\c3ccc(N4CCOCC4)cc3)C2=O)cc1	PREPL inhibitor 71
CC1=NN(C(N)=S)C(=O)C1N=Nc1ccc(C)cc1C (stereo unspecified)	none (no result: TMEM16A act)
COc1cccc(-c2ccc(SCc3ccccn3)nn2)c1	none
Cc1cc(/C=C2\SC(=S)NC2=O)c(C)n1-c1ccc(O)cc1	none
COc1cc(C(O)c2nc3ccccc3n2C(C)C)cc(OC)c1OC (stereo unspecified)	FID counter 53
Cn1c(=O)nc2n(Cc3ccccc3)c3ccccc3cc-2c1=O	ANO1 block 100
Cc1nc(SC(C(N)=O)c2ccccc2)c(C#N)c(C)c1C (stereo unspecified)	none
COc1ccc(Nc2nc(CC(C)=O)ns2)cc1	TMEM16A act -15.9
O=C(COCc1cc(-c2ccc3c(c2)OCO3)on1)N1CCN(c2cccc(C(F)(F)F)c2)CC1	ANO1 block 25
O=c1[nH]c(-[n+]2ccccc2)c(/C=N/NC([S-])=Nc2ccccc2)s1	none
O=C(O)CCc1c(C(=O)O)[nH]c2ccccc12	TMEM16A act -16
COc1ccc(-c2csc(Cc3nnc(N4CCOCC4)n3-c3ccccc3)n2)cc1	PREPL inhibitor 51
O=C1CC(c2ccccc2)c2c(O)cc(O)cc2O1 (stereo unspecified)	none
O=S(=O)(Nc1ccc(N2CCOCC2)cc1)c1ccc(F)cc1F	none
COc1cc(C)nc(N2CCCC(C(=O)Nc3cc(Cl)ccc3OC)C2)n1 (stereo unspecified)	ANO1 block 25
CNC(=S)N1N=C(c2ccc(Br)cc2)CC1c1ccc(Br)cc1 (stereo unspecified)	none
CCOc1ccc(N/C(N)=N/c2nc(CSc3nnnn3-c3ccccc3)cc(=O)[nH]2)cc1	none
O=S(=O)(Nc1cccc(-c2ccc(N3CCCCCC3)nn2)c1)c1ccc(F)cc1	none
COC1OC2COC(c3ccccc3)OC2C(OC(C)=O)C1OC(C)=O (stereo unspecified)	none (no result: FID counter, PP5 primary, PREPL inhibitor, PP1 counter, ANO1 block)
Cc1ccc(Cl)cc1NC(=O)CON=C(N)c1ccccc1	none (no result: FID counter, PP5 primary, PREPL inhibitor, PP1 counter, ANO1 block)
CC(OC(=O)/C(C#N)=C/c1ccc(N(C)C)cc1)C(=O)N(C)Cc1ccccc1 (stereo unspecified)	TMEM16A act -10
